A selection: hits, their analogues and other compounds. The true share with any hit is near 2%.
PKM2 activator = increases activity of human pyruvate kinase M2 | P14618 | purified PKM2, Kinase-Glo ATP luminescence, activation; response scale: 0% is enzyme alone, no compound | Potency, µM (top dose mostly 57.5 µM), for inactives: top-dose activation, usual class: activators | 260,000 compounds, 0.34% hits; further: potency means the concentration at half of the fitted maximal effect; on the % scale 0 is the no-effect control and ±100 the full control effect; nearly all actives have a fitted effect of over 55% in size
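Kinase-Glo luminescence reports ATP generated from ADP (0.1 mM) and PEP (0.5 mM) by purified hPK-M2 after 1 h at room temperature, pH 7.2 imidazole buffer; intermediate enzyme activity allows detecting inhibitors and activators.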
ClpP mod = qHTS Assay for Activators of ClpP; ATP-dependent Clp protease proteolytic subunit (Bacillus subtilis (strain 168)), P80244; 340,000 compounds, 1.9% hits; AID 651965, 2013; Potency, µM (titrated, usually from 57.5 µM), for the others: at the top dose activity change, negative = active; purified B. subtilis ClpP, FRET peptide cleavage, 20 min; active means well fitted falling curve with a large enough effect; inconclusive means small, poorly fitted or top-dose-only effect; inactive means no such curve, though single readings can be large or run the other way; further: potency means the concentration at half of the fitted maximal effect; the source files actives as falling curves though it sought activators and does not explain the sign; nearly all actives have a fitted effect of over 65% in size
Target sequence (P80244 whole entry, looked up): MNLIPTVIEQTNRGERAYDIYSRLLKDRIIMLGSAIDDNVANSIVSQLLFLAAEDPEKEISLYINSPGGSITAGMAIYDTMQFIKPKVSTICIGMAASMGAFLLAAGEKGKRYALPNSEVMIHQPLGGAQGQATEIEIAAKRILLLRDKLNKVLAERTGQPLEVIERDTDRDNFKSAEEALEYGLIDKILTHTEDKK
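FRET quenching reversal measured ClpP activation: 10 microg/mL B. subtilis ClpP at pH 8 with the FRET-FV decapeptide, read at 430 nm after 320 nm excitation. The 20-min minus 0-min signal was scaled between DMSO/no-enzyme wells and ADEP (5.8 microM final).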
NPSR antag = blocks cAMP signaling of the human neuropeptide S receptor. Q6W5P4. AID 1461. 220,000 compounds, 1% hits. Potency, µM (titrated, usually from 38.3 µM), without a hit: top-dose activity change, negative = inhibition, most hits filed as inhibitors. CHO-NPSR cells, cAMP TR-FRET, antagonist mode; further: potency means the concentration at half of the fitted maximal effect; on the % scale 0 is the no-effect control and ±100 the full control effect; nearly all actives have a fitted effect of over 50% in size
Target sequence (Q6W5P4 whole entry, looked up): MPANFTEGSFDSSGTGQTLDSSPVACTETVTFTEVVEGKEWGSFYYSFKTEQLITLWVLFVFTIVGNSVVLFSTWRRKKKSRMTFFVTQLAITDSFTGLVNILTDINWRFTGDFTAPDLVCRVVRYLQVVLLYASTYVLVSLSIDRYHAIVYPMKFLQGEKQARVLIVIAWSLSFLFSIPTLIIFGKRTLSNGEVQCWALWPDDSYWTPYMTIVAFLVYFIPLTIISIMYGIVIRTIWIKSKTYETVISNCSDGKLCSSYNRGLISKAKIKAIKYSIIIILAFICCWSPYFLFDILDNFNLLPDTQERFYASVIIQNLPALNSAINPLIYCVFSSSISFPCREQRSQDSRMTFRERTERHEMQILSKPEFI
IL2 activator = IL-2 activation; 360,000 compounds, 0.065% hits; activation, % (series mostly up to about 46 µM); IL-2 activation reporter assay, cell-based qHTS; stimulated with anti-CD3/CD4/CD28 beads; in transgenic mouse T cells; AID 652025; in the data active means activation above about 50%; inconclusive means mostly about 30% to 49%; further: 0% is about no effect
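Unstimulated transgenic mouse T cells; 60-min compound exposure; bead-based TCR/CD4/CD28 stimulation; 18 h culture, 37 degrees C; dual fluorescence (EGFP, DsRed) plate cytometry.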
An asterisk follows results filed as active; ? = inconclusive; nt = not tested or not shown; [ ] = dose if it differs, or a comment. Unless noted, the call rests on the fitted dose curve; in most records, active means well fitted curve in the direction sought with a large enough effect; inconclusive means small, poorly fitted or top-dose-only effect, or another doubt; inactive means no such curve, though single readings can be large; an effect the other way counts as inactive or inconclusive.

SMILES	PKM2 activator	ClpP mod	NPSR antag	IL2 activator
Cc1ccc(-n2nc(C)c3c(C)cc(=O)[nH]c32)cc1	14.9%	28.2µM*	-7.5%[46.1 µM]	-0.9
COc1ccc(-c2cc(C(F)(F)F)nc(N3CCCCCC3)n2)cc1	-2.8%	22.4µM*	-7.9%[46.1 µM]	-0.1
O=S(=O)(Nc1ccc2c(c1)OCCO2)c1ccc(F)c(F)c1	2.3%	nt	nt	-0.6
O=C(/C=C/c1ccco1)NC(=S)Nc1nc(-c2ccc(Cl)cc2)cs1	8.4%	2.0%	3.16µM*	-2.8
CCCCc1nc(NCC2CCCO2)c(C#N)c2c1COC(C)(C)C2 (stereo unspecified)	-18.4%	7.94µM*	-17.6%[46.1 µM]	-1.7
CCN(CC)C(=O)C1CCCN(c2ncnc3c2cnn3-c2ccc(Cl)cc2)C1 (stereo unspecified)	0.4%	-12.4%	nt	0.1
CCOc1ccc(NC(=O)c2ncn(-c3ccccc3)n2)cc1	nt	-2.6%	nt	nt
CCOc1ccc(CN2CCNC(=O)C2CC(=O)NCc2csc(C)n2)cc1 (stereo unspecified)	-0.4%	28.2µM*	nt	-0.8
Cc1ccc(-c2cc(C)nc3nc(N)nn23)cc1	0.4%	14.1µM*	-0.5%[46.1 µM]	-2.0
COCCn1c(=NC(=O)c2ccco2)sc2cc(C(=O)OC)ccc21	-1.3%	-6.6%	1.8%[46.1 µM]	-0.1
CC1=C(C(=O)OCC2CCCO2)C(c2ccccc2)C2=C(CC(C)(C)CC2=O)N1 (stereo unspecified)	1.3%	nt	-16.5%	0.1
Cc1cc(SCC(=O)OCC(=O)N2CCN(C(=O)c3ccco3)CC2)c(C)cc1Br	25.1µM*	0.6%	-13.2%[46.1 µM]	-3.9
CCCOc1ccc(C2c3c(-c4c(C)cc(C)cc4O)n[nH]c3C(=O)N2CCO)cc1 (stereo unspecified)	nt	-4.8%	nt	nt
Cc1cccc(/C=C(\c2nc3ccccc3[nH]2)S(=O)(=O)c2ccccc2)c1	7.0%	nt	7.94µM*	-5.9
COc1ccc(C2=CC(c3ccco3)n3ncnc3N2)cc1 (stereo unspecified)	2.1%	nt	-20.8%	0.7
Cc1ccc(F)cc1NC(=O)N1CCCN(C(=O)OC(C)(C)C)CC1	-0.1%	-0.3%	-2.0%	-0.8
CCOC(=O)c1cc2c(ccn2-c2ccc(F)cc2)n1CC(=O)N1CCN(C(=O)c2ccco2)CC1	1.8%	31.6µM*	17.2%[46.1 µM]	0.5
CCOC(=O)c1sc(NC(=O)Nc2cccc(Cl)c2)cc1C	-1.6%	31.6µM*	-54.4%	-4.9
CC1=C(C(=O)Nc2cc(C)ccn2)C(c2ccc(C)cc2)C2=C(CCCC2=O)N1 (stereo unspecified)	-4.7%	28.2µM*	-3.7%[46.1 µM]	-1.7
CC(=O)c1cccc(OCc2cc(C(=O)N(C)Cc3ccc(C)o3)no2)c1	18.0%	2.4%	nt	-4.5
CNC(=O)Cn1c(C)cc(=O)c2cccc(OC)c21	-3.8%	1.6%	-3.4%[7.67 µM]	-3.5
CN(C(=O)c1cccc(NC(=O)Cc2ccc([N+](=O)[O-])cc2)c1)C1CC1	nt	-0.3%	nt	-0.2
FC(F)(F)c1cc(C(F)(F)F)c2ccc(N3CCN(c4ccc(Cl)cc4)CC3)nc2n1	0.3%	1.6%	-0.1%[46.1 µM]	-0.1
Cc1[nH]n2c(=O)c3c(nc2c1-c1ccc(Cl)cc1)CCC3	-10.8%	25.1µM*	-6.1%[46.1 µM]	0.0
Cc1c(Cl)cccc1NC(=O)CN1C(=O)CSc2ccc(S(=O)(=O)N3CCCC3)cc21	nt	-2.3%	nt	nt
SMILES	PKM2 activator	ClpP mod	NPSR antag	IL2 activator
COC[C@@H]1CCCN1c1ccc2c(c1)O[C@@H](COCc1ccccc1)CN([C@@H](C)c1ccccc1)S2(=O)=O	nt	14.1µM*	nt	-1.0
CCN(C1CCCCC1)S(=O)(=O)c1c(C)n(C)c(=O)n(C)c1=O	nt	0.8%	nt	0.1
O=C(CCNC(=O)c1ccc(Br)o1)NCc1ccc(Cl)cc1	-14.3%	0.9%	-2.3%[46.1 µM]	-4.0
CSc1ccc(-c2nc(CSCC(=O)NCCCN3CCOCC3)c(C)o2)cc1	-2.9%	35.5µM*	-18.9%[46.1 µM]	-1.7
N#Cc1nc(-c2ccc(Cl)cc2)oc1NCCc1ccccn1	6.1%	31.6µM*	-10.9%[46.1 µM]	-0.8
CNC(=O)c1c(NC(=O)c2ccco2)sc2c1CCC2	0.0%	-3.0%	nt	-1.8
COc1ccc(O)c(C(=O)c2cnn(-c3ccccn3)c2)c1	-0.4%	nt	-15.0%	-0.3
COc1ccc(N(C(C)=O)C2SC(=O)N(c3ccccc3)C2=O)cc1 (stereo unspecified)	nt	3.4%	nt	nt
O=C(Cc1ccccc1)NCc1ccc2c(c1)OCO2	10.4%	1.4%	-8.5%[46.1 µM]	0.1
Cc1oc2c(C)c(O)ccc2c(=O)c1-c1nncn1-c1ccccc1	17.8µM*	-0.5%	-5.5%	-0.3
COc1cc(CCC(=O)OCC(=O)c2ccc[nH]2)cc(OC)c1OC	nt	-5.2%	nt	5.0
Cn1nccc1C(=O)NC1CCCc2c1cnn2-c1cc(F)cc(F)c1 (stereo unspecified)	nt	-2.8%	nt	-2.7

Screens as filed in PubChem BioAssay.
